# Target: DDB2
# Test: pooled miR-30 sensor sort-seq; sequence = guide strand
# Conditions: shRNA
# Note: reference of the scale not given here.
row,Sequence,sensor-assay potency score (higher = more potent)
1,TAAAGTCTTGCAGCCTAGTTGT,-0.222
2,AACTTTTGAAATTAGGATCTGG,0.321
3,TACAACTTTTGAAATTAGGATC,-0.816
4,TTTAACAAATCGCCACCTCTGC,-0.868
5,TAATACAATCTCGGAGGTCTTC,-0.478
6,TTTAGTTCCAAGATAACCTTGG,0.69
7,TCTCCTGTGACCACCATTCGGC,-0.886
8,TCTGAGTCACATCTTCTGCTAG,-0.241
9,TAAACTCGGATCTCGCTCTTCT,0.0905
10,TTTTGAAATTAGGATCTGGGTA,-0.102
11,TTCGGCTACTAGCAGACACATC,-1.25
12,TCCATCGAACACGTCGATCGTC,-0.818
13,TACAATCTCGGAGGTCTTCTGG,-0.449

# Target: DDX28
# Test: as above
# Conditions: shRNA
row,Sequence,sensor-assay potency score (higher = more potent)
1,TAATCTTGCAGCGTTGGGGGGA,-0.579
2,TAGCTGAGAGTCTTGCCACTGC,-0.373
3,TAGTGCGTGCAGCACACGGGGC,-1.65
4,TTCTGCTCTGTCACGATGCTTG,-0.667
5,TTGGATTTTGTGGTCATCCAGA,-0.675
6,TTCGTCGGGACTGCGGACCGTG,-0.386
7,TTCCAGGAAGCTTTCATCCAGC,-0.626
8,TATGTCTCGGGAGCTCTTCTGG,-0.986
9,TAGTCCTGGAAGACTTCTCCTT,-1.12
10,ATAATTGACAACCAGCTCCACA,-0.971
11,TCATCCAACACCAAGAAGGAGA,-0.925
12,TTGACAACCAGCTCCACACCAG,-0.162

# Source: the OligoGym collection
